Measurements taken from PubChem BioAssay (NCI).
This is part of a sample that, as a whole, favours compounds with a hit. Of some 83,000 tested, about 20% had one in any assay.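 Each cell line was grown in a 96-well plate and treated with one concentration of compound for 48 hours. Values below 10 were considered active.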 Activity calls are given as the source filed them.

Tested on: HS 578T breast
Assay: NCI-60 one-dose screen, 48 h (100 = growth as untreated, 0 = no growth, -100 = all killed)
Details: 10 µM unless noted

| Compound | growth |
| --- | --- |
| CN1CCN(CCCNC(=O)c2c3c(n4ccccc24)C(=O)c2ncccc2C3=O)CC1 | 61.2% (inactive) |
| CN1CCN(CC(=O)N(C)c2ccc(N=C(c3ccccc3)c3c(O)[nH]c4ccc([N+](=O)[O-])cc34)cc2)CC1 | 18.2% (inactive) |
| CCCCCCCCNc1ncnc2c1ncn2Cc1nnc2c3ccccc3c(Cl)nn12 | 54.3% (inactive) |
| CC/C(=C(/c1ccc(Cl)cc1)c1ccc(OCCCN(C)C)cc1)c1ccc(OC)cc1 | 84.8% (inactive) |
| Cc1ccc(C23CCC(=O)N2CCc2cncn23)cc1 (configuration not stated) | 101% (inactive) |
| O=C(COc1ccc(/C=C2\Oc3ccccc3C2=O)cc1)Nc1nccs1 | 107% (inactive) |
| Cc1c(C(=O)C(SC(=S)N2CCOCC2)SC(=S)N2CCOCC2)nnn1-c1ccc([N+](=O)[O-])cc1 | 123% (inactive) |
| O=[N+]([O-])c1ccc(Oc2cccc3c(Oc4ccc([N+](=O)[O-])cc4[N+](=O)[O-])cccc23)c([N+](=O)[O-])c1 | 88.1% (inactive) |
| CN(C)CCOc1ccc(/C(=C(/CCCCCCCCCC[P+](c2ccccc2)(c2ccccc2)c2ccccc2)c2ccccc2)c2ccccc2)cc1 | -36.4% (active) |
| CC1(C)CC[C@]2(CO)CC[C@]3(C)C(=CC[C@@H]4[C@@]5(C)CCNCC(C)(C)[C@@H]5CC[C@]43C)[C@@H]2C1 | 96.7% (inactive) |
| O=c1oc2ccccc2cc1-c1nn(-c2ccccc2)cc1/C=N/Nc1nc(-c2ccccc2)c(N=Nc2ccccc2)s1 | 87.5% (inactive) |
| COc1cc(/C=C2\CN(S(=O)(=O)c3ccc(C)cc3)C/C(=C\c3cc(CN4CCCC4)c(O)c(OC)c3)C2=O)cc(CN2CCCC2)c1O | 9.95% (active) |
